“And” between values parts separate entries of the source, which are not always exact repeats. Identical values can stand only once.
Target: RAF proto-oncogene serine/threonine-protein kinase (Homo sapiens) (UniProt P04049);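 further: values are the mean percent inhibition of CRAF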
Conditions: at 1 µM

RAF proto-oncogene serine/threonine-protein kinase (Homo sapiens), sequence (P04049 whole entry): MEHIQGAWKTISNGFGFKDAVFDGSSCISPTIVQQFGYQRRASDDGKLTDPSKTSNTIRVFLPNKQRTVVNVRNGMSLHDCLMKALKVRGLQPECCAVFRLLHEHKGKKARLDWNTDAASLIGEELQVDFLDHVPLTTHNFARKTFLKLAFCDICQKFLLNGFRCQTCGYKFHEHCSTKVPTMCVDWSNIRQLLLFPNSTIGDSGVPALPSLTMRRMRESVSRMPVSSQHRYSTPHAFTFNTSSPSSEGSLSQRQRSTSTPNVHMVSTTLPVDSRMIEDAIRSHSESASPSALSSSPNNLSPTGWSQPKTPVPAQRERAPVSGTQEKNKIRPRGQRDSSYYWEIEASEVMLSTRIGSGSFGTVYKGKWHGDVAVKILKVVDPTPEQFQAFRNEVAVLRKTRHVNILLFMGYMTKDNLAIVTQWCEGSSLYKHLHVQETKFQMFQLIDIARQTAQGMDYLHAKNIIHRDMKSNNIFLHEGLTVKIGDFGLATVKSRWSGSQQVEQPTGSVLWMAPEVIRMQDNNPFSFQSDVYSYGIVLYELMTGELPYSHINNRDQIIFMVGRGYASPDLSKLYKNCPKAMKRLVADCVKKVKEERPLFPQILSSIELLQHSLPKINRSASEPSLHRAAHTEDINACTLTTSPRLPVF

**Q.** With `CN1CCN(Cc2ccc(-c3cc4ncnc(Nc5ccc(OCc6cccc(F)c6)c(Cl)c5)c4s3)o2)CC1` as the molecule, how does the inhibition read?
**A.** Its inhibition is -2.88% and 11.7%.

**Q.** How did the inhibition turn out when `COC(=O)Nc1nc2cc(Oc3ccc(NC(=O)Nc4ccccc4)cc3)ccc2[nH]1` was run?
**A.** The inhibition was 17.3%.

**Q.** For `NS(=O)(=O)c1ccc(N/N=C2\C(=O)Nc3ccc(C(=O)NCc4ccncc4)cc32)cc1`, which inhibition is on record?
**A.** The inhibition was -3.37%.

**Q.** With `CNC(=O)c1ncccc1Nc1nc(Nc2cc3c(cc2OC)CCCN3C(=O)CN(C)C)nc2[nH]ccc12` as the molecule, how does the inhibition read?
**A.** Its inhibition is -9.95%.

**Q.** How did the inhibition turn out when `CS(=O)(=O)CCNCc1ccc(-c2ccc3ncnc(Nc4ccc(OCc5ccccc5)cc4)c3c2)o1` was run?
**A.** The inhibition was 2.22%.

**Q.** `Cc1nnc(-c2cccc(-c3ccc(C(=O)NCC4CC4)cc3)c2)o1` was tested. Which inhibition did it give?
**A.** The inhibition was 1.67%.

**Q.** With `O=C1Nc2ccccc2/C1=C1\CCc2cc(O)ccc21` as the molecule, how does the inhibition read?
**A.** The inhibition was -4.27%.

**Q.** For `Cc1cc(O)cc(C)c1/C=C/c1cncc(C(=O)OC(C)(C)C)c1`, which inhibition is on record?
**A.** Its inhibition is -0.4%.

**Q.** For `O=C(O[C@H]1CN[C@H](C#Cc2cc3ncnc(Nc4ccc5c(cnn5Cc5ccccc5)c4)c3s2)C1)N1CCOCC1`, which inhibition is on record?
**A.** The inhibition was -1.71%.

**Q.** Which inhibition does the source give for `Nc1nccc(-c2c(-c3ccc(F)cc3)ncn2C2CCNCC2)n1` here?
**A.** The inhibition was 8.14% and -2.89%.

**Q.** With `CN1CCC(n2cnc(-c3ccc(F)cc3)c2-c2ccnc(NCCO)n2)CC1` as the molecule, how does the inhibition read?
**A.** Its inhibition is 1.26%.

**Q.** Which inhibition does the source give for `CC1(C)CC(n2cnc(-c3ccc(F)cc3)c2-c2ccnc(N)n2)CC(C)(C)N1` here?
**A.** The inhibition was 2.12%.

**Q.** Which inhibition does the source give for `CN1CCC(C(=O)Nc2n[nH]c3nc(-c4ccc(O)cc4)c(Br)cc23)CC1` here?
**A.** The inhibition was 2.83% and -8.49%.

**Q.** For `CN(c1ccc(NC(=O)NCCN2CCOCC2)cc1)c1ccnc(Nc2ccc(CS(C)(=O)=O)cc2)n1`, which inhibition is on record?
**A.** The inhibition was 7.58%.

**Q.** With `COc1cccc(-n2ncc3c(N/N=C/c4ccc(C(=O)NCCN(C)C)cc4)ncnc32)c1` as the molecule, how does the inhibition read?
**A.** Its inhibition is 1.13%.

**Q.** For `CS(=O)(=O)Nc1ccc(-c2cc(-c3ccccc3)cc(C(N)=O)c2N)cc1`, which inhibition is on record?
**A.** Its inhibition is -4.37%.

**Q.** With `N#Cc1ccc2c(-c3ccnc(NC4CC4)n3)c(-c3ccc(F)cc3)nn2c1` as the molecule, how does the inhibition read?
**A.** The inhibition was -2.54%.

**Q.** For `COc1ccccc1-c1cc(/C=C2\C(=O)Nc3ncc(Br)cc32)cc(Br)c1O`, which inhibition is on record?
**A.** Its inhibition is -9.49%.

**Q.** `COc1cc2c(cc1Nc1nc(Nc3cccc(F)c3C(N)=O)c3cc[nH]c3n1)N(C(=O)CN1CCN(C(C)C)CC1)CC2` was tested. Which inhibition did it give?
**A.** The inhibition was -4.19%.

**Q.** How did the inhibition turn out when `CC(C)c1ccc(-c2cc(-c3c[nH]nc3-c3ccccn3)ccn2)cc1` was run?
**A.** The inhibition was 1.4%.

**Q.** For `NS(=O)(=O)c1cccc(N/C=C2\C(=O)Nc3ccccc32)c1`, which inhibition is on record?
**A.** The inhibition was 2.59%.

**Q.** With `Nc1ncnc2occ(-c3ccc(NC(=O)Nc4cc(C(F)(F)F)ccc4F)cc3)c12` as the molecule, how does the inhibition read?
**A.** The inhibition was -6.08% and -5.86%.

**Q.** How did the inhibition turn out when `COc1ccc2ncn(-c3cc(O[C@H](C)c4ccccc4C(F)(F)F)c(C(N)=O)s3)c2c1` was run?
**A.** Its inhibition is 0.1%.

**Q.** How did the inhibition turn out when `CCOc1ccc2c(-c3ccnc(Nc4cc(OC)cc(C(F)(F)F)c4)n3)cnn2n1` was run?
**A.** The inhibition was -1.65%.

**Q.** Which inhibition does the source give for `COc1cc(N2CCN(C(C)C)CC2)ccc1Nc1nc(Nc2cccc3ncccc23)c2cc[nH]c2n1` here?
**A.** The inhibition was 10.1%.

**Q.** With `CS(=O)(=O)Nc1ccc(-c2ccc3c(NC(=O)C4CC4)n[nH]c3c2)cc1` as the molecule, how does the inhibition read?
**A.** The inhibition was 5.45%.

**Q.** With `CNC(=O)c1cncc(/C=C/c2ccccc2C)c1` as the molecule, how does the inhibition read?
**A.** The inhibition was -2.68%.

**Q.** How did the inhibition turn out when `Cc1cc(O)cc(C)c1/C=C/c1cncc(C(N)=O)c1` was run?
**A.** The inhibition was 5.31%.

**Q.** With `Fc1cccc(COc2ccc(Nc3ncncc3C#Cc3ccccc3)cc2Cl)c1` as the molecule, how does the inhibition read?
**A.** The inhibition was 5.17%.

**Q.** Which inhibition does the source give for `FC(F)(F)CNc1nccc(-c2cnn3ncccc23)n1` here?
**A.** Its inhibition is -1%.

**Q.** Which inhibition does the source give for `CC1=C(C(=O)Nc2ccc3[nH]nc(C)c3c2)C(c2ccc(C(F)(F)F)cc2)CC(=O)N1` (configuration not stated) here?
**A.** Its inhibition is -1.39%.

Target: T1, Interleukin-1 receptor-associated kinase 4 (Homo sapiens) (UniProt Q9NWZ3);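 further: reported figure is the mean inhibition of IRAK4 activity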
T1 sequence (whole entry): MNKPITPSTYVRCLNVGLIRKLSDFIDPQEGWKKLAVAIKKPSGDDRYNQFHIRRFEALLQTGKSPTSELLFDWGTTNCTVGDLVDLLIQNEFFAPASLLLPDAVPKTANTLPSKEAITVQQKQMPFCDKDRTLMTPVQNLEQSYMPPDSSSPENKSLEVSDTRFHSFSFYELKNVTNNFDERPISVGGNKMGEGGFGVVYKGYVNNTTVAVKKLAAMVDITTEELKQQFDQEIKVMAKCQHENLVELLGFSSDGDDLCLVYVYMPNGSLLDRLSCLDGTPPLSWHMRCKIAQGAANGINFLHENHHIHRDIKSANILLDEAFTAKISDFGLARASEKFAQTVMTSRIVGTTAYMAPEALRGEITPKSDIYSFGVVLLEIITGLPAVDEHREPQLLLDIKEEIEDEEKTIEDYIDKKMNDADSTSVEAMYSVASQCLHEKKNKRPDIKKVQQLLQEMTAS
Conditions: at 0.1 µM

**Q.** For `CN1CCN(Cc2ccc(-c3cc4ncnc(Nc5ccc(OCc6cccc(F)c6)c(Cl)c5)c4s3)o2)CC1`, which inhibition is on record?
**A.** Its inhibition is 0.28% and 1.52%.

**Q.** How did the inhibition turn out when `COC(=O)Nc1nc2cc(Oc3ccc(NC(=O)Nc4ccccc4)cc3)ccc2[nH]1` was run?
**A.** The inhibition was 2.38%.

**Q.** For `NS(=O)(=O)c1ccc(N/N=C2\C(=O)Nc3ccc(C(=O)NCc4ccncc4)cc32)cc1`, which inhibition is on record?
**A.** The inhibition was -2.46%.

**Q.** Which inhibition does the source give for `CNC(=O)c1ncccc1Nc1nc(Nc2cc3c(cc2OC)CCCN3C(=O)CN(C)C)nc2[nH]ccc12` here?
**A.** The inhibition was -0.32%.

**Q.** For `CS(=O)(=O)CCNCc1ccc(-c2ccc3ncnc(Nc4ccc(OCc5ccccc5)cc4)c3c2)o1`, which inhibition is on record?
**A.** Its inhibition is 1.54%.

**Q.** For `Cc1nnc(-c2cccc(-c3ccc(C(=O)NCC4CC4)cc3)c2)o1`, which inhibition is on record?
**A.** The inhibition was -1.48%.

**Q.** For `O=C1Nc2ccccc2/C1=C1\CCc2cc(O)ccc21`, which inhibition is on record?
**A.** The inhibition was 0.67%.

**Q.** `Cc1cc(O)cc(C)c1/C=C/c1cncc(C(=O)OC(C)(C)C)c1` was tested. Which inhibition did it give?
**A.** The inhibition was 3.06%.

**Q.** `O=C(O[C@H]1CN[C@H](C#Cc2cc3ncnc(Nc4ccc5c(cnn5Cc5ccccc5)c4)c3s2)C1)N1CCOCC1` was tested. Which inhibition did it give?
**A.** Its inhibition is -1.41%.

**Q.** `Nc1nccc(-c2c(-c3ccc(F)cc3)ncn2C2CCNCC2)n1` was tested. Which inhibition did it give?
**A.** The inhibition was 3.05% and 0.88%.

**Q.** With `CN1CCC(n2cnc(-c3ccc(F)cc3)c2-c2ccnc(NCCO)n2)CC1` as the molecule, how does the inhibition read?
**A.** Its inhibition is -1.44%.

**Q.** Which inhibition does the source give for `CC1(C)CC(n2cnc(-c3ccc(F)cc3)c2-c2ccnc(N)n2)CC(C)(C)N1` here?
**A.** Its inhibition is 4.73%.

**Q.** How did the inhibition turn out when `CN1CCC(C(=O)Nc2n[nH]c3nc(-c4ccc(O)cc4)c(Br)cc23)CC1` was run?
**A.** Its inhibition is 3.04% and 2.37%.

**Q.** How did the inhibition turn out when `CN(c1ccc(NC(=O)NCCN2CCOCC2)cc1)c1ccnc(Nc2ccc(CS(C)(=O)=O)cc2)n1` was run?
**A.** The inhibition was -5.94%.

**Q.** For `COc1cccc(-n2ncc3c(N/N=C/c4ccc(C(=O)NCCN(C)C)cc4)ncnc32)c1`, which inhibition is on record?
**A.** The inhibition was -3.06%.

**Q.** `CS(=O)(=O)Nc1ccc(-c2cc(-c3ccccc3)cc(C(N)=O)c2N)cc1` was tested. Which inhibition did it give?
**A.** Its inhibition is 0.55%.

**Q.** For `N#Cc1ccc2c(-c3ccnc(NC4CC4)n3)c(-c3ccc(F)cc3)nn2c1`, which inhibition is on record?
**A.** Its inhibition is 0.03%.

**Q.** Which inhibition does the source give for `COc1ccccc1-c1cc(/C=C2\C(=O)Nc3ncc(Br)cc32)cc(Br)c1O` here?
**A.** The inhibition was 2.4%.

**Q.** `COc1cc2c(cc1Nc1nc(Nc3cccc(F)c3C(N)=O)c3cc[nH]c3n1)N(C(=O)CN1CCN(C(C)C)CC1)CC2` was tested. Which inhibition did it give?
**A.** The inhibition was -0.19%.

**Q.** Which inhibition does the source give for `CC(C)c1ccc(-c2cc(-c3c[nH]nc3-c3ccccn3)ccn2)cc1` here?
**A.** The inhibition was 1.27%.

**Q.** Which inhibition does the source give for `NS(=O)(=O)c1cccc(N/C=C2\C(=O)Nc3ccccc32)c1` here?
**A.** Its inhibition is 2.9%.

**Q.** `Nc1ncnc2occ(-c3ccc(NC(=O)Nc4cc(C(F)(F)F)ccc4F)cc3)c12` was tested. Which inhibition did it give?
**A.** Its inhibition is -1.81% and -1.2%.

**Q.** How did the inhibition turn out when `COc1ccc2ncn(-c3cc(O[C@H](C)c4ccccc4C(F)(F)F)c(C(N)=O)s3)c2c1` was run?
**A.** The inhibition was 1.48%.

**Q.** For `CCOc1ccc2c(-c3ccnc(Nc4cc(OC)cc(C(F)(F)F)c4)n3)cnn2n1`, which inhibition is on record?
**A.** Its inhibition is -3.8%.

**Q.** Which inhibition does the source give for `COc1cc(N2CCN(C(C)C)CC2)ccc1Nc1nc(Nc2cccc3ncccc23)c2cc[nH]c2n1` here?
**A.** Its inhibition is 5.39%.

**Q.** `CS(=O)(=O)Nc1ccc(-c2ccc3c(NC(=O)C4CC4)n[nH]c3c2)cc1` was tested. Which inhibition did it give?
**A.** The inhibition was -4.64%.

**Q.** `CNC(=O)c1cncc(/C=C/c2ccccc2C)c1` was tested. Which inhibition did it give?
**A.** Its inhibition is -0.44%.

**Q.** `Cc1cc(O)cc(C)c1/C=C/c1cncc(C(N)=O)c1` was tested. Which inhibition did it give?
**A.** The inhibition was -1.86%.

**Q.** Which inhibition does the source give for `Fc1cccc(COc2ccc(Nc3ncncc3C#Cc3ccccc3)cc2Cl)c1` here?
**A.** The inhibition was 0.71%.

**Q.** How did the inhibition turn out when `FC(F)(F)CNc1nccc(-c2cnn3ncccc23)n1` was run?
**A.** Its inhibition is 0.77%.

**Q.** How did the inhibition turn out when `CC1=C(C(=O)Nc2ccc3[nH]nc(C)c3c2)C(c2ccc(C(F)(F)F)cc2)CC(=O)N1` (configuration not stated) was run?
**A.** Its inhibition is -3.01%.
